Only some compounds are listed: those with a hit (about 4.1% of all), similar ones and a draw of the others.
ssDAF12 agonist: S. stercoralis DAF-12 nuclear receptor activators, primary screen, cell-based, luminescence, HEK293, GRIP1 co-expression, lit1-tk-luc; Nuclear hormone receptor DAF-12 (Strongyloides stercoralis); HEK293 ssDAF-12/GRIP1 lit1-tk-luc reporter; % of 3 µM dafachronic acid response; activation, % at 6.8 µM; 370,000 tested, 1% active;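 active means activation above the mean over all tested compounds plus 3 SD, cut at about 0.9% in these data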;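 further: 0% = DMSO-only wells and 100% = 3 µM delta7-dafachronic acid wells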
hcDAF-12 act: H. contortus DAF-12 nuclear receptor activators, primary screen, cell-based, luminescence, HEK293, lit1-tk-luc reporter; activation, % at 6.8 µM; HEK293 hcDAF-12 lit1-tk-luc reporter; 0% DMSO, 100% Δ7-dafachronic acid; 370,000 tested, 1.4% active;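 active means activation above the mean of all tested compounds plus 3 SD, cut at about 5.5% in these data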;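 further: 100% = response to 3 µM Δ7-dafachronic acid high control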
DAX1 inh-1: DAX1 (NR0B1) inhibitors, primary screen, cell-based, HEK293, Gal4-DAX1, luciferase luminescence | Nuclear receptor subfamily 0 group B member 1 (Homo sapiens), P51843 | 340,000 tested, 0.99% active | inhibition, % at 6.75 µM | HEK293 Gal4-DAX1 luciferase reporter;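 active means inhibition above the mean over all tested compounds plus 3 SD, cut at about 4.2% in these data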;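 further: 0% = DAX1-transfected cells with DMSO and 100% = empty-vector control cells with DMSO; inhibition shows as a rise in luminescence from relieved DAX1 repression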
Target sequence (P51843 207-470 limits assumed): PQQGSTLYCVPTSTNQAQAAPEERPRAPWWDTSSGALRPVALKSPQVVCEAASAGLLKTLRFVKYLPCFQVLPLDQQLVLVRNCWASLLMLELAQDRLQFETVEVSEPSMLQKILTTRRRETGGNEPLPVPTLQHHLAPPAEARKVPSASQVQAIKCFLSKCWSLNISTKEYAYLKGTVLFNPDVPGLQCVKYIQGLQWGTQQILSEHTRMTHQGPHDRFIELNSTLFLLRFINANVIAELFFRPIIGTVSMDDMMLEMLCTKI
DAX1 inh-2: DAX1 (NR0B1) inhibitors on StAR promoter, primary screen, cell-based, luminescence, SF-1 (NR5A1), full-length DAX-1 | AID 652010, 2013 | 370,000 tested, 1.1% active | HEK293T StAR-luciferase reporter, SF-1/DAX-1 repression relief | inhibition, % at 6.8 µM;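 active means inhibition above the mean over all tested compounds plus 3 SD, cut at about 3.6% in these data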;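 further: 0% = DAX-1 cells with DMSO and 100% = cells lacking DAX-1 with DMSO; higher inhibition means more luminescence from relief of DAX-1 repression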
hgDAF12 agonist: H. glycines DAF-12 receptor agonists, primary screen, cell-based, luminescence, HEK293, GAL4 fusion, UAS-luciferase; HEK293 GAL4-hgDAF12 UAS-luciferase reporter, agonist luminescence; normalized to butyrate control; activation, % at 6.8 µM; 370,000 tested, 1.8% active; AID 687014, 2013;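 active means activation above a cutoff set at the mean of all screened compounds plus 3 SD, cut at about 10% in these data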;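 further: 0% = DMSO wells and 100% = sodium butyrate wells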
Starred values were filed as active, the others as inactive; · = no result given.

SMILES	ssDAF12 agonist	hcDAF-12 act	DAX1 inh-1	DAX1 inh-2	hgDAF12 agonist
C=CCOc1cccc(C2C(C(=O)c3ccco3)=C(O)C(=O)N2CCN(CC)CC)c1 (centres undefined)	-1	-1	4.7*	0	4
O=C1C(=O)N(CCN2CCOCC2)C(c2ccccc2)/C1=C(\O)c1ccc2c(c1)OCCO2 (centres undefined)	-1	1	1	4.0*	-2
CN1C(=O)c2cc(NC(=O)Nc3ccc(F)c(F)c3)ccc2OC[C@H]2O[C@@H](CC(=O)O)CC[C@H]21	0	1	·	0	-1
CCOC(=O)c1sc2nc(NC(=O)C3CC3)sc2c1C	-1	2	1	0	1
COc1ccc2cc(C3(C)NC(=O)N(CC(=O)N4CCCCC4)C3=O)ccc2c1 (centres undefined)	-1	1	-1	4.1*	-2
COCCN=C1S/C(=C\c2cc(C)n(-c3ccc(F)cc3F)c2C)C(=O)N1C	0	5.7*	·	·	4
NC(=O)N/N=C/c1ccccc1OC(=O)c1cc2ccccc2oc1=O	-1	1	1	2	4
O=C(COC(=O)c1ccc2ccccc2n1)NCc1ccccc1	-1	0	4.9*	0	2
COCCNC(=S)N(C)[C@H]1C[C@H]2c3[nH]c4cccc(-c5ccccc5)c4c3CCN2C(=O)[C@H]1[C@H](C)O	0	-3	·	0	0
CN(Cc1ccco1)C(=O)c1cccc2c1C(=O)N(Cc1cccnc1)C2	0	3	·	0	-2
FC(F)(F)C1=NNC(c2ccc3ccccc3c2)=NN1	0	1	0	1	12*
O=C(NNC1CC(=O)N(c2ccc(Cl)cc2)C1=O)c1ccccc1Cl (centres undefined)	-1	3	0	-1	3
COC(=O)c1ccc2nc(-c3ccccc3)c(Cc3cccc(Cl)c3)n2c1	1.2*	4	·	2	9
COC(=O)C1CN(Cc2ccc(Cl)cc2)CCS(=O)(=O)N1Cc1cn(Cc2ccc(C)cc2)nn1 (centres undefined)	-1	-4	·	0	1
Cc1cc(NC(=O)CSc2nc3c(C)ccc(C)c3cc2C#N)no1	-1	-1	5.7*	0	0
O=C(CNS(=O)(=O)c1c(Cl)cccc1Cl)N1CCCCCC1	1.0*	2	3	1	7
CC(=O)NC12CC3CC(CC(CC(=O)O)(C3)C1)C2	-1	0	1	1	1
CCN1CCN(c2ccc(S(=O)(=O)N3CCOCC3)cc2NC(=O)c2ccc(C(F)(F)F)cc2)CC1	-1	-1	5.9*	0	2
COC(=O)c1cc(=O)nc(NN=Cc2ccccc2O)s1	-1	0	·	1	1
CN1CCCC(OC(=O)c2ccc(Cl)cc2)C1 (centres undefined)	-2	0	1	0	1
Oc1cccc2ccc(/C=C/c3ccccc3Br)nc12	0	2	3	0	6
Cc1csc2nc(CCNS(=O)(=O)c3cccs3)cn12	-1	1	0	3	13*
CCOC(=O)N1CCC(Nc2nc3ccccc3nc2NS(=O)(=O)c2ccc(Cl)cc2)CC1	0	8.2*	2	2	9
CCN(CC)C(=O)CC[C@H]1CC[C@]2(CCCN(Cc3ccc(OC)cc3)C2)O1	-1	1	·	1	1
CN(C(=O)CCNC(=O)Cn1cnc2ccccc2c1=O)c1ccc(F)cc1	-1	-2	4.8*	0	3
SMILES	ssDAF12 agonist	hcDAF-12 act	DAX1 inh-1	DAX1 inh-2	hgDAF12 agonist
O=C(Nc1ccc(N2CCCC2)c(Cl)c1)c1ccco1	0	3	-1	4	12*
O=C(CCS(=O)(=O)c1ccccc1)Nc1ccc(F)cc1Cl	-1	-2	·	0	2
CC(C)[C@H](NC(=O)c1ccc(Cl)c(Cl)c1)C(=O)N1CCC[C@H]1C(=O)NCCc1ccccc1Cl	-1	-2	·	1	-1
COc1ccc(C(=O)C[n+]2cc(Br)cc3ccccc32)cc1[N+](=O)[O-]	1.0*	5.9*	-1	0	2
C=CCCC1CN(Cc2ccc(OC)cc2)S(=O)(=O)c2c(cccc2N2CCCC2)O1 (centres undefined)	-1	-1	·	-2	-3
CN1C(=O)c2cc(NC(=O)c3ccc(F)cc3)ccc2OC[C@H]2O[C@H](CC(=O)NC3CCC3)CC[C@H]21	-1	0	·	2	1
Nc1nnc(/C=C/c2ccccc2)s1	-1	5.8*	-1	1	6
Cc1nc2nc(-c3ccccc3)nn2c(C)c1C	0	4	3	1	11*
Cn1cc(-c2cccc3[nH]cc(-c4ccccc4)c23)c2ccccc21	1	3	·	0	-1
Cc1cc(NS(=O)(=O)c2ccc(NC(=O)CSc3nnc(-c4ccncc4)n3Cc3ccco3)cc2)nc(C)n1	-1	-1	·	0	1
COc1ccc(C(=O)Nc2ccc3c(c2)n(C)c(=O)n3C)cc1OC	-1	-1	2	0	1
CCc1ccc(CSc2nccn2-c2ccccc2)cc1	-1	-2	0	0	-2
C=CCNC(=O)c1nc2ccccc2s1	0	3	1	0	4
Cc1cccc(OCC(=O)Nc2nonc2NC(=O)COc2cccc(C)c2)c1	-1	-1	0	0	0
O=[N+]([O-])c1cccc(COc2ccc(CO)cc2)c1	2.6*	7.0*	·	2	19*
Nc1nc2ccccc2n1/N=C/c1ccc(Br)cc1	0	3	1	2	12*
C[C@H]1[C@H](C)CC[C@]2(C(=O)O)CC[C@]3(C)C(=CC[C@@H]4[C@@]5(C)CC[C@H](O)C(C)(C)[C@@H]5CC[C@]43C)[C@H]12	-1	2	0	0	0
CC(C)(C)c1ccc(S(=O)(=O)N2CCCC(C(=O)NCc3ccco3)C2)cc1 (centres undefined)	-1	-3	·	-1	-3
CC(C)[C@H](N)C(=O)N1CCC[C@@H]1C(=O)N1CCC2CCN(S(=O)(=O)c3ccccc3)CC21 (some centres undefined)	-1	0	·	0	2
O=C(Nc1ccccc1)c1cccc(N2CCCC2=O)c1	-1	2	0	0	12*
COc1cc(Cl)ccc1OCc1cc(C(=O)N(C)CC2CCCCO2)no1 (centres undefined)	-1	2	1	0	12*
Cc1ccc(S(=O)(=O)Nc2cc(C)cc(CCNC=O)c2C)cc1	0	-1	0	-1	-1
COCCNCC(=O)Nc1ccc(C)c(S(=O)(=O)N2CCCCC2)c1	-1	0	4.3*	1	-2
COC(=O)[C@]12C[C@H](CC(=O)N3CCSCC3)C(=O)N(CCc3ccc(OC)c(OC)c3)C1=C[C@H](C(C)C)O[C@@H]2C1CC1	-1	1	·	1	1
O=C(CCC(=O)Nc1ccc(F)cc1)N/N=C/c1c[nH]c2ccccc12	0	3	-1	-1	0

Screens from PubChem.
